For test [1], the target named is human Retinoic Acid Receptor gamma (RARg), RARG (gene 5916) (UniProt P13631). As to the kind of experiment: ATG_RARg_TRANS: Attagene TRANS-FACTORIAL HepG2 Assay for human Retinoic Acid Receptor gamma (RARg) (AID 2283009; active = hit-call score of the fitted dose curve at least 0.9, where 1 is the maximum;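 as to AC50: AC50 is for reporter induction above DMSO meaning RARg activation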). In a few lines: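 HepG2 transiently transfected with GAL4-UAS reporter units and chimeric NR-Gal4 constructs; 24 h compound exposure. Reporter mRNA quantified by RT-PCR, FAM labeling, HpaI digestion and capillary electrophoresis; gain-of-signal versus DMSO.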
Sequence of human Retinoic Acid Receptor gamma (RARg), RARG (gene 5916) (P13631 whole entry, looked up, the tested form may be a part): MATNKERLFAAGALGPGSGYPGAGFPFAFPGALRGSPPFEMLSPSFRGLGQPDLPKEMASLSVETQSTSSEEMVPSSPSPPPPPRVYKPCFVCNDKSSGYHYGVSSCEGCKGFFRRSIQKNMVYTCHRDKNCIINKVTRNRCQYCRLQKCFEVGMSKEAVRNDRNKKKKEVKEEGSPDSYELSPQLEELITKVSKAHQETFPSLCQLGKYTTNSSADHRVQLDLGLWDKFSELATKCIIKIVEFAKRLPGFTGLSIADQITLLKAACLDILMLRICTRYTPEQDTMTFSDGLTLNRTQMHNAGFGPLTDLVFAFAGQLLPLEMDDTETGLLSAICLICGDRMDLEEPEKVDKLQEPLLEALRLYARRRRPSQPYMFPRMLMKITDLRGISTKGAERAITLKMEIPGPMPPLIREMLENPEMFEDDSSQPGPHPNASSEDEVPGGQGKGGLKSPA

For test [2], the target named is Retinoic acid receptor RXR-alpha (Homo sapiens) (UniProt P19793). As to the kind of experiment: ATG_RXRa_TRANS: Attagene TRANS-FACTORIAL HepG2 Assay for human Retinoid X Receptor alpha (RXRa) (AID 2283012; active = hit-call score of the fitted dose curve at least 0.9, where 1 is the maximum). In a few lines:
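HepG2 cells transiently transfected with GAL4-UAS reporter units and chimeric RXRa-Gal4 protein, treated 24 h. Reporter mRNA measured by RT-PCR, fluorescent labelling, HpaI digestion and capillary electrophoresis. Induction fitted against DMSO.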

In test [3] the target is human Retinoid X Receptor beta (RXRb), RXRB (gene 6257) (UniProt P28702). The test can be described thus: ATG_RXRb_TRANS: Attagene TRANS-FACTORIAL HepG2 Assay for human Retinoid X Receptor beta (RXRb) (AID 2283013; active = hit-call score of the fitted dose curve at least 0.9, where 1 is the maximum). In a few lines:
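HepG2 cells were transiently transfected with multiplexed GAL4-UAS reporters and a chimeric RXRb-Gal4 construct, then exposed for 24 h. Reporter mRNA was quantified by RT-PCR, FAM labeling, HpaI digestion and capillary electrophoresis; gain of signal was scored against DMSO.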

Read-out in test [4]: E-selectin (Homo sapiens) (UniProt P16581)
The test can be described thus: BSK_3C_Eselectin: BioMAP Diversity Plus: 3C Assay for Eselectin Biomarker Activity (AID 2283015). The note with it: primary human endothelial cells (HUVEC); actives raise or lower the signal. In a few lines:
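HUVEC, 3C stimulation; compound exposure 24 h; E-selectin by ELISA; gain- or loss-of-signal fitted bidirectionally vs DMSO baseline.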

Read-out in test [5]: Interleukin-1 alpha (IL1a), IL1A (gene 3552)
As to the kind of experiment: BSK_BE3C_IL1a: BioMAP Diversity Plus: BE3C Assay for Interleukin-1 alpha (IL1a) Biomarker Activity (AID 2283016). The conditions noted are these: primary human bronchial epithelial cells; actives raise or lower the signal. A digest of the protocol:
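Human primary bronchial epithelial cells, 24 h chemical exposure; IL-1a quantified by ELISA, fitted bidirectionally against DMSO. Cytotoxicity assessed in parallel by SRB total-protein staining at the time of measurement.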

Read-out in test [6]: Monocyte Chemoattractant Protein-1 (MCP1), CCL2 (gene 6347)
As to the kind of experiment: BSK_4H_MCP1: BioMAP Diversity Plus: 4H Assay for Monocyte Chemoattractant Protein-1 (MCP1) Biomarker Activity (AID 2283018). The conditions noted are these: primary human endothelial cells (HUVEC); actives raise or lower the signal. In a few lines:
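Human umbilical vein endothelial cells (4H system) exposed to chemicals for 24 h in 96-well format. MCP-1 measured by ELISA; bidirectional fitting against DMSO, with SRB total-protein staining in parallel cultures for cytotoxicity.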

Read-out in test [7]: Human Leukocyte Antigen - DR isotype (HLADR), HLA-DRA (gene 3122)
The test can be described thus: BSK_3C_HLADR: BioMAP Diversity Plus: 3C Assay for Human Leukocyte Antigen - DR isotype (HLADR) Biomarker Activity (AID 2283019).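 As to outcome: ELISA of cell-surface HLA-DR on HUVEC 24 h after dosing.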 The conditions noted are these: primary human endothelial cells (HUVEC); actives raise or lower the signal. In a few lines:
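HUVEC, 3C stimulation, 24 h post-dose; HLA-DR by ELISA; bidirectional curve fit vs DMSO baseline; gain or loss of signal scored.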

Read-out in test [8]: Interleukin-8 (IL8), CXCL8 (gene 3576)
The test can be described thus: BSK_3C_IL8: BioMAP Diversity Plus: 3C Assay for Interleukin-8 (IL8) Biomarker Activity (AID 2283020). The conditions noted are these: primary human endothelial cells (HUVEC); actives raise or lower the signal. In a few lines:
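Primary human umbilical vein endothelial cells were dosed for 24 h. IL-8 was quantified by ELISA and fitted bidirectionally against DMSO. Cytotoxicity was assessed in parallel cultures by SRB staining at 560 nm.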

Read-out in test [9]: Monokine induced gamma interferon (MIG), CXCL9 (gene 4283)
The test can be described thus: BSK_3C_MIG: BioMAP Diversity Plus: 3C Assay for Monokine induced gamma interferon (MIG) Biomarker Activity (AID 2283021).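 As to AC50: MIG protein level measured by immunoassay in the treated endothelial cultures.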 The conditions noted are these: primary human endothelial cells (HUVEC); actives raise or lower the signal. In a few lines: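 HUVEC primary endothelial cultures dosed with chemical; MIG quantified by ELISA at 24 h. Data fitted bidirectionally against DMSO control, with parallel SRB total-protein staining for cytotoxicity.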

Test [10] is described as follows: BSK_3C_SRB: Viability Assessment in the BioMAP Diversity Plus: 3C Assay (AID 2283023).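 Also: fitted both ways against DMSO so a hit may be signal rise or drop.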 The conditions noted are these: primary human endothelial cells (HUVEC). In a few lines: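 HUVEC, 24 h post-dose; 10% TCA fix, 0.1% SRB stain, A560 nm. Bidirectional curve fit vs DMSO negative control.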
Read-out in test [11]: Matrix Metallopeptidase 1 (MMP1), MMP1 (gene 4312)
The test can be described thus: BSK_BE3C_MMP1: BioMAP Diversity Plus: BE3C Assay for Matrix Metallopeptidase 1 (MMP1) Biomarker Activity (AID 2283024). The note with it: primary human bronchial epithelial cells; actives raise or lower the signal. A digest of the protocol: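 Human primary bronchial epithelial cells (BE3C system) dosed for 24 h; MMP-1 quantified by ELISA. Bidirectional fit against DMSO; cytotoxicity tracked in parallel cultures by SRB total-protein staining.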

Test [12] in a line: BSK_3C_Vis: BioMAP Diversity Plus: 3C Assay for Morphology Visualization (AID 2283025).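 Also: fitted both ways so gain or loss versus DMSO counts.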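 As to AC50: light microscopy image of cell morphology used as background control.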 The conditions noted are these: primary human endothelial cells (HUVEC). A digest of the protocol:
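Human umbilical vein endothelial cell morphology was inspected by light microscopy 24 h after chemical dosing; scored bidirectionally relative to DMSO.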

Read-out in test [13]: Pselectin, SELP (gene 6403)
The test can be described thus: BSK_4H_Pselectin: BioMAP Diversity Plus: 4H Assay for Pselectin Biomarker Activity (AID 2283026). The note with it: primary human endothelial cells (HUVEC); actives raise or lower the signal. In a few lines: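 Primary human umbilical vein endothelial cells were treated 24 h, and cell-surface P-selectin was then quantified by ELISA. Bidirectional fit versus DMSO; cytotoxicity checked in parallel cultures by SRB total-protein staining.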

Test [14] can be described thus: BSK_4H_SRB: Viability Assessment in the BioMAP Diversity Plus: 4H Assay (AID 2283027).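 Also: cells exposed to compound for 24 h before staining.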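 As to AC50: curves fitted both ways versus DMSO so AC50 may be loss or gain.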 The note with it: primary human endothelial cells (HUVEC). A digest of the protocol: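 Human umbilical vein endothelial cells, 24 h after chemical dosing; total protein measured by 0.1% sulforhodamine B staining after 10% TCA fixation, read at 560 nm. Bidirectional fitting against DMSO.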

Test [15] is described as follows: BSK_BE3C_SRB: Viability Assessment in the BioMAP Diversity Plus: BE3C Assay (AID 2283028).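 As to AC50: fitted both ways so AC50 may mark signal gain or loss versus DMSO.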 The note with it: primary human bronchial epithelial cells. In a few lines: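 Primary human bronchial epithelium; chemical dosing, 24 h; 10% TCA fix, 0.1% SRB stain, A560; bidirectional fit vs DMSO baseline.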
The target in test [16] is human RAR-related Orphan Receptor gamma (RORg), RORC (gene 6097) (UniProt P51449). The test can be described thus: ATG_RORg_TRANS: Attagene TRANS-FACTORIAL HepG2 Assay for human RAR-related Orphan Receptor gamma (RORg) (AID 2283011; active = hit-call score of the fitted dose curve at least 0.9, where 1 is the maximum). A digest of the protocol: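 Transient MRTU transfection of HepG2 (TRANS format, exogenous NR-Gal4 chimera). 24 h dosing. Total RNA → oligo(dT) RT → PCR → 6-FAM labelling → HpaI cut → CE. Gain vs DMSO.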
Sequence of human RAR-related Orphan Receptor gamma (RORg), RORC (gene 6097) (P51449 whole entry, looked up, the tested form may be a part): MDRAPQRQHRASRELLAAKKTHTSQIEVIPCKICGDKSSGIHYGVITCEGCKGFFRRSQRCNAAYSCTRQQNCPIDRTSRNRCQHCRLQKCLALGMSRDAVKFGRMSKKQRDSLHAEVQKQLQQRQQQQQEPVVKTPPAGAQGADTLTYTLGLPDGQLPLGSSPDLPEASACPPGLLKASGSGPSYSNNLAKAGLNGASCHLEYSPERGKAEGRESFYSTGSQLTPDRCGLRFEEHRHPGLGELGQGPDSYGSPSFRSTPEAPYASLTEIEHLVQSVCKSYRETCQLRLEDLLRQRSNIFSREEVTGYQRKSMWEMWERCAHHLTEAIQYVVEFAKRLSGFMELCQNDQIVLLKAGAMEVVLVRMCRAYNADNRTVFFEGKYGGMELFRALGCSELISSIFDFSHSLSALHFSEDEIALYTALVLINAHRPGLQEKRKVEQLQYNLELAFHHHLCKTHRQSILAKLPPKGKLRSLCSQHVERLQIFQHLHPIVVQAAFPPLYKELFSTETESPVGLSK

Read-out in test [17]: Monocyte Chemoattractant Protein-1 (MCP1), CCL2 (gene 6347)
The test can be described thus: BSK_3C_MCP1: BioMAP Diversity Plus: 3C Assay for Monocyte Chemoattractant Protein-1 (MCP1) Biomarker Activity (AID 2283017). The note with it: primary human endothelial cells (HUVEC); actives raise or lower the signal. In a few lines:
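HUVEC, 3C system; 24 h chemical exposure; MCP-1 by ELISA; bidirectional curve fit vs DMSO baseline.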

In test [18] the target is human Vitamin D Receptor (VDR), VDR (gene 7421) (UniProt P11473). The test can be described thus: ATG_VDR_TRANS: Attagene TRANS-FACTORIAL HepG2 Assay for human Vitamin D Receptor (VDR) (AID 2283022; active = hit-call score of the fitted dose curve at least 0.9, where 1 is the maximum). In a few lines: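 RT-PCR/capillary electrophoresis read-out of reporter mRNA induction in transiently transfected HepG2; 24 h dosing; chimeric NR-Gal4 (TRANS format); gain-of-signal fit against DMSO baseline.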
Sequence of human Vitamin D Receptor (VDR), VDR (gene 7421) (P11473 whole entry, looked up, the tested form may be a part): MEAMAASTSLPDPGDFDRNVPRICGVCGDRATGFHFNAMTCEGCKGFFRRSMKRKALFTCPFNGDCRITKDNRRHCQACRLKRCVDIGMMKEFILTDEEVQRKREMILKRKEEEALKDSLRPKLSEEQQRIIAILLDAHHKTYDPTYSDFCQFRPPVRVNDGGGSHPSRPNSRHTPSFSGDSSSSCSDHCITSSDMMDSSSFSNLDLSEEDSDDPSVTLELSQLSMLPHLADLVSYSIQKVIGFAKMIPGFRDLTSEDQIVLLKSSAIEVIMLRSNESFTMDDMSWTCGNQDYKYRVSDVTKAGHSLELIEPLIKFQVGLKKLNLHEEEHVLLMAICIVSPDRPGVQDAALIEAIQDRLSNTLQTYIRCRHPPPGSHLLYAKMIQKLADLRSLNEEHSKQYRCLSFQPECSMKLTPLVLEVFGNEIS

Test [19] deals with human Thyroid Receptor alpha (THRa1), THRA (gene 7067) (UniProt P10827). The test can be described thus: ATG_THRa1_TRANS: Attagene TRANS-FACTORIAL HepG2 Assay for human Thyroid Receptor alpha (THRa1) (AID 2283014; active = hit-call score of the fitted dose curve at least 0.9, where 1 is the maximum). In a few lines: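 Transient HepG2 transfection, NR-Gal4 chimera driving GAL4-UAS reporters; 24 h compound exposure; total RNA, oligo(dT) RT, PCR, fluorescent primer extension, capillary electrophoresis. Upward direction vs DMSO control.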
Sequence of human Thyroid Receptor alpha (THRa1), THRA (gene 7067) (P10827 whole entry, looked up, the tested form may be a part): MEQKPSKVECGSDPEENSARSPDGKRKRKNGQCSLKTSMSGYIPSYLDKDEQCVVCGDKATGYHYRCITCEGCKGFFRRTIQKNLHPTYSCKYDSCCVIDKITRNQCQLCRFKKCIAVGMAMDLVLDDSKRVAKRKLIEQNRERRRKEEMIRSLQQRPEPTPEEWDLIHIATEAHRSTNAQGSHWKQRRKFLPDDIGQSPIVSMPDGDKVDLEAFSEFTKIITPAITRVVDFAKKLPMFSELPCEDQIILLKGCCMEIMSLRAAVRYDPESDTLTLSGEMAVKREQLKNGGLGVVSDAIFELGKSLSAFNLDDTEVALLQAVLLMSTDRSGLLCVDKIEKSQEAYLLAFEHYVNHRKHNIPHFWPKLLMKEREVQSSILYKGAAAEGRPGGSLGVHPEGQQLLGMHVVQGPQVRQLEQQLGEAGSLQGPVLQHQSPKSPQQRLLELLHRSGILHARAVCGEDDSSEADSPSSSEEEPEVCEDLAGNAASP

The structures appear in SMILES notation. Records with an inconclusive call do not appear. Calls of active or inactive are those of the source. The calls were made as follows, unless noted: active = hit-call score of the fitted dose curve at least 0.9, where 1 is the maximum; inactive = score below 0.9.

Sequence of Retinoic acid receptor RXR-alpha (Homo sapiens) (P19793 whole entry, looked up, the tested form may be a part): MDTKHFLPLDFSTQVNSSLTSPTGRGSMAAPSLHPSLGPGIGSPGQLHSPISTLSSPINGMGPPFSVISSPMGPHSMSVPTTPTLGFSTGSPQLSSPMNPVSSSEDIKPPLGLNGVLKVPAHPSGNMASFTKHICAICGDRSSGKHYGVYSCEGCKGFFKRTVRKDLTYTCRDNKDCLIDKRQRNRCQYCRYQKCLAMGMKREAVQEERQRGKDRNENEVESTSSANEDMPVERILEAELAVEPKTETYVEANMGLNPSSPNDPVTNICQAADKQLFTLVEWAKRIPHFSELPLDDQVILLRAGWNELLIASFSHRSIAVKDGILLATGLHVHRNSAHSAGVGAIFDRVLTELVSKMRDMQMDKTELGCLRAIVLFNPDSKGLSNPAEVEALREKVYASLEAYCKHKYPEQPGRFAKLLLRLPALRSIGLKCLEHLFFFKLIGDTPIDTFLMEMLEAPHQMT
Sequence of E-selectin (Homo sapiens) (P16581 whole entry, looked up): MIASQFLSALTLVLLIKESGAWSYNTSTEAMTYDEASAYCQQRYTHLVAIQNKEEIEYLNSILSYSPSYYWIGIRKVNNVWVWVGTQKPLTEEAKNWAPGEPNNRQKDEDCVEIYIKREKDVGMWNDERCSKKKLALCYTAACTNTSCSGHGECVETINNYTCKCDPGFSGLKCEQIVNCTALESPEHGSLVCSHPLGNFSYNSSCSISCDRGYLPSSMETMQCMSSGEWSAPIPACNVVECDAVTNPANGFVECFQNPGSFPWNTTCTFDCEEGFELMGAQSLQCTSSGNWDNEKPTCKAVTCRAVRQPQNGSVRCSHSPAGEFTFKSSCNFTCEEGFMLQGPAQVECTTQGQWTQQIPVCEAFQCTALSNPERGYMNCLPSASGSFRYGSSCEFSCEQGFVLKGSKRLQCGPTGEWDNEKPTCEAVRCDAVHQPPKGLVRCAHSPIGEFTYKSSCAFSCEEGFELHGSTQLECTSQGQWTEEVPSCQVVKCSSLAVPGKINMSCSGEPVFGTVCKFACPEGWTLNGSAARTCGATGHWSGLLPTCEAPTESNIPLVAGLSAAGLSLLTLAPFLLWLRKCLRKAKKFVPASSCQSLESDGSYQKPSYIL
Sequence of human Retinoid X Receptor beta (RXRb), RXRB (gene 6257) (P28702 whole entry, looked up, the tested form may be a part): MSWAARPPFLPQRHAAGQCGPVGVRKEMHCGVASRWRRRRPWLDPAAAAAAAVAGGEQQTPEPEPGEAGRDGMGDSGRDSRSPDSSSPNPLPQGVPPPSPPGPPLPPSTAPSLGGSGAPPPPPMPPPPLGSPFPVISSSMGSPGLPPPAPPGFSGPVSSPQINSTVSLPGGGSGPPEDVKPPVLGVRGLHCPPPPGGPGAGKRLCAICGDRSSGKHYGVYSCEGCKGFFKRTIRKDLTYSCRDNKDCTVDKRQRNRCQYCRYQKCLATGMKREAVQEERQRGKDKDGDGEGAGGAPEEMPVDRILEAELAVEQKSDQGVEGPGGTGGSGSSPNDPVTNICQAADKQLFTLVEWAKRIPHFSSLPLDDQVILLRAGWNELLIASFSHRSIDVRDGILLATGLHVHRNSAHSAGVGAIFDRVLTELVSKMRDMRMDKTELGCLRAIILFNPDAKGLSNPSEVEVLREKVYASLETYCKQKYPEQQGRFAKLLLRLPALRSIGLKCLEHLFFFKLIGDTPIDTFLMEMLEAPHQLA

In the case of `CC1(C)Cc2cccc(O)c2O1`, the result in [1], in [2], in test [3], in [4], in test [5] and in [6] was inactive. The outcome in [7], in test [8], in test [9], in [10], in test [11] and in test [12] was inactive. The outcome in test [13], in test [14] and in test [15] was inactive.
With `ClCC(Cl)CCl`, the compound was called inactive in [1], in test [16], in test [2], in test [3], in [4] and in test [5]. Also, the result in [17], in test [6], in [7], in [8], in test [9] and in test [18] was inactive. In addition, the result in test [10], in [11], in test [12], in test [14] and in [15] was inactive.
As usually defined, the AC50 is the midpoint of the concentration-response curve, whichever way the signal moves. With `CCC(C)(C)c1ccc(O)c(C(C)(C)CC)c1`, the AC50 was 27.4 µM (active) in [1]; 33.4 µM (active) in test [2]; 9.09 µM (active) in [3]; 10.4 µM (active) in [4]; 32.5 µM (active) in test [5]; 11.1 µM (active) in test [6]. Besides, the AC50 is 7.84 µM (active) in test [7]; 8.88 µM (active) in [8]; 13.3 µM (active) in test [9]; 55 µM (active) in [18]; 7.65 µM (active) in test [10]; 34.8 µM (active) in test [11]. Further, the AC50 in test [12] is 6.71 µM (active); in test [13] it was 7.72 µM (active); in test [14], 11.7 µM (active); in [15] it was 28.8 µM (active).
With `C1CCC(NC2CCCCC2)CC1`, the outcome in test [1], in test [2], in [3], in [19] and in test [18] was inactive.
Turning to `CN(C)N=O`, the call in [1], in [2], in test [19], in test [4], in [5] and in test [6] was inactive. In addition, the result in [7], in test [8], in test [9], in test [18], in [10] and in test [11] was inactive. The result in test [12], in [14] and in test [15] was inactive.
For `COP(=S)(OC)Oc1cc(Cl)c(Cl)cc1Cl`, the call in [1], in [2], in test [19], in [4], in test [5] and in test [6] was inactive. Moreover, the result in test [8], in test [9], in test [10], in test [12] and in [15] was inactive. Besides, the half-maximal activity concentration (AC50) in test [3] is 68.2 µM (active); in [7] it was 27.4 µM (active); in [11], 20 µM (active); in [14], 20 µM (active).
As for `O=[N+]([O-])c1ccc2c3c(cccc13)CC2`, the outcome in test [1], in [2], in [19], in test [4], in test [5] and in test [6] was inactive. The outcome in test [8], in test [9], in test [18], in [11], in test [13] and in [14] was inactive. Further, the outcome in test [15] was inactive. Further, the AC50 in [7] was 13.7 µM (active); in test [10], 20 µM (active); in [12], 8.8 µM (active).
As for `C[C@]12CC[C@H](O)CC1=CC[C@@H]1[C@@H]2CC[C@]2(C)C(=O)CC[C@@H]12`, the outcome in [1], in test [2] and in test [3] was inactive.

The record behind these values is PubChem BioAssay (EPA / NIEHS).
